This is an account of results in PubChem BioAssay AID651642 (Sanford-Burnham Center for Chemical Genomics, 2012).

Active and inactive are the calls of the source.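 How the source made its calls: active means average half-effect concentration of 10 µM or less in every one of the four cell panels; inactive means the rest.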

This assay has as its system HL-1. Kind of assay: cardiomyocyte survival under oxidative or metabolic stress – cell-based, panel, H9c2 and HL-1, H2O2, 2-deoxyglucose, ATP luminescence, SAR follow-up (AID 651642). The settings on record: H9c2/HL-1 cardiomyocyte 2-deoxyglucose damage, mean of runs, with 2-deoxyglucose.
With `CCOC(=O)c1ccccc1NC(=O)c1cc(-c2cc(OC)c(OC)c(OC)c2)nc2ccccc12`, the compound was called inactive.

Consider `COc1ccc2nc(-c3cc(OC)c(OC)c(OC)c3)cc(C(=O)Nc3cccc(C(C)=O)c3)c2c1`, for which the outcome was inactive.

For the compound `CCOC(=O)c1cccc(NC(=O)c2cc(-c3cc(OC)c(OC)c(OC)c3)nc3ccc(OC)cc23)c1`, the compound was classed as inactive.

On to `COc1cc(-c2cc(C(=O)NCC(=O)Nc3cccc(C(C)=O)c3)c3cccc(Cl)c3n2)cc(OC)c1OC`, for which the outcome was active.

`COc1ccc2c(c1OC)C(=O)N1c3ccccc3C(=O)N(Cc3cccc(C)c3)C21` (configuration not stated): the compound was classed as inactive.

As for `CCOC(=O)c1cccc(NC(=O)CNC(=O)c2cc(-c3cc(OC)c(OC)c(OC)c3)nc3ccc(Br)cc23)c1`, the compound was classed as active.

With `COc1cc(-c2cc(C(=O)Nc3cccc(C(C)=O)c3)c3cc(F)ccc3n2)cc(OC)c1OC`, the result was inactive.

`COc1ccc2nc(-c3cc(OC)c(OC)c(OC)c3)cc(C(=O)NCC(=O)Nc3ccc(C(C)=O)cc3)c2c1`: the call was active.

Regarding `COc1ccc2c(c1OC)C(=O)N1c3ccccc3C(=O)N(Cc3ccccc3Cl)C21` (configuration not stated), the outcome was active.

In the case of `COc1ccc2c(c1OC)C(=O)N1c3ccccc3C(=O)N(Cc3ccccc3C)C21` (configuration not stated), the call was active.

For the compound `COc1cc(-c2cc(C(=O)Nc3cccc(C(=O)NCc4ccccc4)c3)c3ccccc3n2)cc(OC)c1OC`, the call was active.

For `COc1cc(-c2cc(C(=O)NCC(=O)Nc3cccc(C(C)=O)c3)c3cc(C)ccc3n2)cc(OC)c1OC`, the compound was called inactive.

As for `COc1cc(-c2cc(C(=O)Nc3cccc(C(C)=O)c3)c3cccc(Cl)c3n2)cc(OC)c1OC`, the outcome was inactive.

Turning to `CCNC(=O)c1cccc(NC(=O)c2cc(-c3cc(OC)c(OC)c(OC)c3)nc3ccccc23)c1`, the compound was called active.

As to `COc1ccc2c(c1OC)C(=O)N1c3ccccc3C(=O)N(Cc3ccc(F)cc3)C21` (configuration not stated), the result was inactive.

With `COc1cc(-c2cc(C(=O)Nc3cccc(C(=O)Nc4ccccc4)c3)c3ccccc3n2)cc(OC)c1OC`, the outcome was active.

With `CCOC(=O)c1cccc(NC(=O)c2cc(-c3cc(OC)c(OC)c(OC)c3)nc3ccc(F)cc23)c1`, the outcome was inactive.

Consider `CCOC(=O)c1cccc(NC(=O)c2cc(-c3cc(OC)c(OC)c(OC)c3)nc3cc(Cl)ccc23)c1`, for which the compound was called inactive.

Consider `COc1cc(-c2cc(C(=O)Nc3cccc(C(C)=O)c3)c3ccc(Cl)cc3n2)cc(OC)c1OC`, for which the result was inactive.

Turning to `COc1cc(-c2cc(C(=O)Nc3cccc(C(=O)NC4CC4)c3)c3ccccc3n2)cc(OC)c1OC`, the call was active.

As for `COc1ccc2c(c1OC)C(=O)N1c3ccccc3C(=O)N(Cc3ccccc3Br)C21` (configuration not stated), the compound was classed as inactive.

On to `COc1cc(-c2cc(C(=O)Nc3cccc(-c4nn[nH]n4)c3)c3ccccc3n2)cc(OC)c1OC`, for which the compound was called inactive.

On to `COc1cccc(CNC(=O)CNC(=O)c2cc(-c3cc(OC)c(OC)c(OC)c3)nc3ccccc23)c1`, for which the compound was called inactive.

Turning to `COc1cc(-c2cc(C(=O)NCC(=O)Nc3cccc(C(C)=O)c3)c3cc(F)ccc3n2)cc(OC)c1OC`, the compound was classed as active.

For `COc1cc(-c2cc(C(=O)NCC(=O)Nc3ccc(C(C)=O)cc3)c3cc(F)ccc3n2)cc(OC)c1OC`, the call was inactive.

Turning to `COc1ccc2c(c1OC)C(=O)N1c3ccccc3C(=O)N(Cc3cccc(Cl)c3Cl)C21` (configuration not stated), the result was active.

Consider `CCOC(=O)c1cccc(NC(=O)c2cc(-c3cc(OC)c(OC)c(OC)c3)nc3ccccc23)c1`, for which the compound was classed as inactive.

With `COc1ccccc1CN1C(=O)c2ccccc2N2C(=O)c3c(ccc(OC)c3OC)C12` (configuration not stated), the compound was called active.

Consider `CCOC(=O)c1cccc(NC(=O)c2cc(-c3cc(OC)c(OC)c(OC)c3)nc3ccc(Cl)cc23)c1`, for which the call was inactive.

On to `CCOC(=O)c1cccc(NC(=O)CNC(=O)c2cc(-c3cc(OC)c(OC)c(OC)c3)nc3ccc(C)cc23)c1`, for which the outcome was active.

For `COc1ccc2c(c1OC)C(=O)N1c3ccccc3C(=O)N(Cc3cccc(Br)c3)C21` (configuration not stated), the outcome was active.

As for `COc1ccc2nc(-c3cc(OC)c(OC)c(OC)c3)cc(C(=O)NCC(=O)Nc3cccc(C(C)=O)c3)c2c1`, the compound was classed as active.
